According to PubChem BioAssay (NCATS):
Records with an inconclusive call do not appear. Activity calls are given as the source filed them. Calls follow the shape of the dose curve; as a rule, active = well fitted curve in the direction sought with a large enough effect; inconclusive = small, poorly fitted or top-dose-only effect, or another doubt; inactive = no such curve, though single readings can be large; an effect the other way counts as inactive or inconclusive.

Legend:
[1] = biological target: Aldehyde dehydrogenase, mitochondrial (Homo sapiens) (UniProt P05091); experiment: qHTS for Inhibitors of the Aldehyde Dehydrogenase Family (ALDH2) Primary screen (AID 2061308); also: nearly all actives have a fitted effect of over 55% in size; also: potency is read from the fitted curve at half-maximal effect
[2] = biological target: Retinaldehyde dehydrogenase 3 (Homo sapiens) (UniProt P47895); experiment: qHTS for Inhibitors of the Aldehyde Dehydrogenase Family (ALDH1A3) Validation screen (AID 2061312); also: nearly all actives have a fitted effect of over 45% in size
[3] = biological target: Retinaldehyde dehydrogenase 3 (Homo sapiens) (UniProt P47895); experiment: qHTS for Inhibitors of the Aldehyde Dehydrogenase Family (ALDH1A3) Primary screen (AID 2061315)
[4] = BET inhibitor-based combinations targeting novel dependencies in MECOM-rearranged (r) AML: SET-2 cell line (AID 2202231); conditions: SET-2 AML cells viability, CellTiter-Glo luminescence, 48 h; viability: hits give low values, concentration not given here; also: potency is read from the fitted curve at half-maximal effect; nearly all actives have a fitted effect of over 35% in size
Method in brief: (§1)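 Readout: CellTiter-Glo luminescence. Exposure: 48 h, 11 concentrations, 500 cells/well. Metric: AUC and within-line Z-AUC after DMSO/empty-well normalization.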

[5] = BET inhibitor-based combinations targeting novel dependencies in MECOM-rearranged (r) AML: OCI-AML3 cell line (AID 2202232); conditions: Potency: OCI-AML3 viability; also: potency is read from the fitted curve at half-maximal effect; nearly all actives have a fitted effect of over 35% in size
Method in brief: as §1

[6] = BET inhibitor-based combinations targeting novel dependencies in MECOM-rearranged (r) AML: MV-4-11 cell line (AID 2202233); also: potency is read from the fitted curve at half-maximal effect; nearly all actives have a fitted effect of over 45% in size
Method in brief: (§2)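 Seeding density was 500 cells/well, and drug exposure lasted 48 hr under standard culture conditions. Read-out used CellTiter-Glo reagent with a 15 min room-temperature incubation before luminescence measurement; AUC and Z-AUC summarize the normalized responses.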

[7] = BET inhibitor-based combinations targeting novel dependencies in MECOM-rearranged (r) AML: HNT-34 cell line (AID 2202234); also: potency is read from the fitted curve at half-maximal effect; nearly all actives have a fitted effect of over 35% in size
Method in brief: as §2

[8] = BET inhibitor-based combinations targeting novel dependencies in MECOM-rearranged (r) AML: UCSD-AML1 cell line (AID 2202235); also: nearly all actives have a fitted effect of over 40% in size; also: potency is read from the fitted curve at half-maximal effect
Method in brief: as §2

[9] = BET inhibitor-based combinations targeting novel dependencies in MECOM-rearranged (r) AML: AML-191 cell line (AID 2202236; also: potency is read from the fitted curve at half-maximal effect; nearly all actives have a fitted effect of over 35% in size)
Method in brief: as §1

[10] = BET inhibitor-based combinations targeting novel dependencies in MECOM-rearranged (r) AML: AML-194 cell line (AID 2202237; also: potency is read from the fitted curve at half-maximal effect; nearly all actives have a fitted effect of over 40% in size)
Method in brief: as §1

[11] = biological target: Retinal dehydrogenase 2 (Homo sapiens) (UniProt O94788); experiment: qHTS for Inhibitors of the Aldehyde Dehydrogenase Family (ALDH1A2) Confirmation screens (AID 2061314); also: potency is read from the fitted curve at half-maximal effect; nearly all actives have a fitted effect of over 65% in size
[12] = biological target: Aldehyde dehydrogenase 1A1 (Homo sapiens) (UniProt P00352); experiment: qHTS for Inhibitors of the Aldehyde Dehydrogenase Family (ALDH1A1) Confirmatory screens (AID 2061316); also: potency is read from the fitted curve at half-maximal effect; nearly all actives have a fitted effect of over 65% in size

Measured: Potency

Fc1ccc(C2CCNC[C@H]2COc2ccc3c(c2)OCO3)cc1 (stereo not given in full)
inactive: [1] | [2] | [3]

C[C@@H](O[C@H]1OCCN(Cc2n[nH]nc2CN(C)C)[C@H]1c1ccc(F)cc1)c1cc(C(F)(F)F)cc(C(F)(F)F)c1
inactive: [1] | [2] | [3]

CCCSc1nc(N[C@@H]2C[C@H]2c2ccc(F)c(F)c2)c2nnn([C@@H]3C[C@H](OCCO)[C@@H](O)[C@H]3O)c2n1
inactive: [1] | [2] | [3]

CC(C)C1CCC(C(=O)N[C@@H](Cc2ccccc2)C(=O)O)CC1 (stereo not given in full)
inactive: [1] | [2] | [3]

Cc1ccccc1-c1cc(N2CCN(C)CC2)ncc1N(C)C(=O)C(C)(C)c1cc(C(F)(F)F)cc(C(F)(F)F)c1
inactive: [1] | [2] | [3]

CN(c1nccc(=O)[nH]1)C1CCN(c2nc3ccccc3n2Cc2ccc(F)cc2)CC1
inactive: [1] | [2] | [3]

CC(=O)Nc1cccc2c1c(Sc1ccc(Cl)cc1)c(C)n2CC(=O)O
inactive: [1] | [2] | [3]

O=C1Cc2c([nH]c3ccc(Br)cc23)-c2ncccc2N1
inactive: [1] | [2] | [3]

CN(C)c1nc(NC2CCC(NC(=O)c3ccc(F)c(F)c3)CC2)nc2ccccc12 (stereo not given)
inactive: [1] | [2] | [3]

Fc1ccc(-n2cc(CCCCN3CCC4(CC3)OCc3ccccc34)c3ccccc32)cc1
inactive: [1] | [2] | [3]

COc1ccc2cc1Oc1ccc(cc1)C[C@H]1c3c(cc4c(c3Oc3cc5c(cc3OC)CCN(C)[C@@H]5C2)OCO4)CCN1C
inactive: [1] | [2] | [3]

O=C(NC1Cc2ccccc2N(C[C@@H](O)CO)C1=O)c1cc2cc(Cl)sc2[nH]1 (stereo not given in full)
inactive: [1] | [2] | [3]

O=C(/C=C\n1cnc(-c2cc(C(F)(F)F)cc(C(F)(F)F)c2)n1)N1CC(F)(F)C1
inactive: [1] | [2] | [3]
active: [4] 1.66 µM | [5] 2.63 µM | [6] 1.32 µM | [7] 5.25 µM | [8] 0.934 µM | [9] 1.32 µM | [10] 1.05 µM

COc1cc(N(C)CCN(C)C)c(N)cc1Nc1nccc(-c2cn(C)c3ccccc23)n1
inactive: [1] | [2] | [3]

CCc1ccccc1OC[C@@H](O)CN[C@H]1CCCc2ccccc21
inactive: [1] | [2] | [3]

NC(=O)c1nc(Nc2ccccc2)sc1NC(=O)C1CCCCC1
inactive: [1] | [2] | [3]

CCS(=O)c1nc(-c2cccc(OCc3ccccc3)c2)cc(C(F)(F)F)n1 (stereo not given)
inactive: [1] | [2] | [3]

CC(C)Oc1ccc(C(=O)NC(CNC(=O)CN(C)C)Cc2ccc(-c3cn4cccc(C(C)O)c4n3)cc2)cc1Cl (stereo not given)
inactive: [1] | [2] | [3]

C#CCNCc1cc2cc(OCc3ccccc3)ccc2[nH]1
inactive: [1] | [2] | [3]

CN(C)C(=O)COC(=O)c1cc(-c2ccc(C3CCNCC3)cc2)c2ccc(-c3ccc(C(F)(F)F)cc3)cc2c1
inactive: [1] | [2] | [3]

COc1ccc(N(C(=O)Nc2c(C)cccc2C)c2cc(Nc3ccc(N4CCN(C)CC4)cc3)ncn2)c(OC)c1
inactive: [1] | [2] | [3]

CNC(=O)c1ccccc1Nc1nc(Nc2ccc3c(c2OC)CCCC(N2CCN(CCO)CC2)C3)ncc1Cl (stereo not given)
inactive: [1] | [2] | [3]

Cc1cc(C)cc(-c2cnc3cc(Cl)c(-c4cccc(O)c4)cc3c2OCCCN)c1
inactive: [1] | [2] | [3]

CC(=O)Nc1nc2c(Oc3cc(-c4ccc(C(F)(F)F)cc4)ncn3)cccc2s1
inactive: [1] | [2] | [3]

CCC(=C(c1ccc(OCCN2CCCC2)cc1)c1ccc(OCCN2CCCC2)cc1)c1ccccc1
inactive: [1] | [2] | [3]

NC(=O)C(CCC(F)(F)F)N(Cc1ccc(-c2ncon2)cc1F)S(=O)(=O)c1ccc(Cl)cc1 (stereo not given)
inactive: [1] | [2] | [3]

COc1ccc(C2=N[C@@H](c3ccc(Cl)cc3)[C@@H](c3ccc(Cl)cc3)N2C(=O)N2CCNC(=O)C2)c(OC(C)C)c1
inactive: [1] | [2] | [3]

OC1CCC(Nc2ncc3nc(Nc4c(F)cc(F)cc4F)n([C@H]4CCOC4)c3n2)CC1 (stereo not given in full)
inactive: [1] | [2] | [3]

CCCc1[nH]nc2c1C(c1cc(Cl)cc(Cl)c1O)C(C#N)=C(N)O2 (stereo not given)
inactive: [1] | [2] | [3]

COC(C)(C)CCn1nc(Nc2c(C)cccc2C)c2cnc(Nc3ccc(OCCN4CCCC4)c(F)c3)nc21
active: [4] 18.6 µM | [5] 20.9 µM | [6] 5.25 µM | [7] 0.0661 µM | [8] 9.34 µM | [9] 14.8 µM | [10] 14.8 µM
inactive: [1] | [2] | [3]

CC(Oc1cc(-n2cnc3ccc(CN4CCN(C)CC4)cc32)sc1C(N)=O)c1ccccc1C(F)(F)F (stereo not given)
inactive: [1] | [2] | [3]

N#Cc1ccc(COC[C@H]2O[C@@H](n3c(NCc4ccc(Cl)c(Cl)c4)nc4c(N)ncnc43)[C@H](O)[C@@H]2O)cc1
inactive: [1] | [2] | [3]
active: [4] 7.42 µM | [5] 2.63 µM | [6] 14.8 µM | [7] 2.95 µM | [8] 2.63 µM

COc1ccc(C2=NC(c3ccc(Cl)cc3)C(c3ccc(Cl)cc3)N2C(=O)N2CCNC(=O)C2)c(OC(C)C)c1 (stereo not given)
inactive: [1] | [2] | [3]

CCOc1cc(C(C)(C)C)ccc1C1=NC(C)(c2ccc(Cl)cc2)C(C)(c2ccc(Cl)cc2)N1C(=O)N1CCN(CCCS(C)(=O)=O)CC1 (stereo not given)
inactive: [1] | [2] | [3]

CCC(C)CNCC(=O)N1CCc2sccc2C1COc1cccc(C)c1 (stereo not given)
inactive: [1] | [2] | [3]

CCc1cc2c(cc1CC)CC(NCC(O)c1ccc(O)c3[nH]c(=O)ccc13)C2 (stereo not given)
inactive: [1] | [2] | [3]

CN(C)CCN(Cc1ccccc1)C(=O)c1cc(-c2ccc(F)cc2)n2nc(C(C)(C)C)cc2n1
inactive: [1] | [2] | [3]

CCOC(=O)Nc1nc2ccccc2[nH]1
inactive: [1] | [2] | [3]

CCCC1(CCC)CCC2(CCN(CCCN(CC)CC)C2)CC1
active: [4] 5.9 µM | [5] 7.42 µM | [6] 6.61 µM | [7] 4.68 µM | [8] 8.33 µM | [9] 9.34 µM | [10] 9.34 µM
inactive: [1] | [2] | [3]

N#CC(CCCN1CCC(O)(c2ccc(Cl)cc2)CC1)(c1ccccc1)c1ccccc1
inactive: [1] | [2] | [3]

CC(C)(C)CC(C)(C)c1ccc(OCCOCC[N+](C)(C)Cc2ccccc2)cc1
inactive: [1] | [2] | [3]

CC(=O)N1CCN([C@H]2CCN(C(=O)N(C)[C@H](C)c3cc(C(F)(F)F)cc(C(F)(F)F)c3)[C@@H](c3ccc(F)cc3C)C2)CC1
inactive: [1] | [2] | [3]

CCC[C@H]1C[C@H](C(=O)N[C@@H]([C@@H]2O[C@@H](SC)[C@@H](O)[C@@H](O)[C@@H]2O)[C@H](C)Cl)N(C)C1
inactive: [1] | [2] | [3]

CCOc1ccc(NC(=O)NCC2CCCN2c2ccc(OC)cc2)cc1 (stereo not given)
active: [11] 14.2 µM
inactive: [1]

Cc1ccc(CNc2ccc(N3CCOCC3)cc2)cc1
active: [11] 11.3 µM
inactive: [1]

CNCc1ccc(C)c(NC(=O)c2ccc(Nc3nc(-c4ccccc4)c4ccccc4n3)cc2)c1
inactive: [1] | [2] | [3]
active: [5] 16.6 µM | [6] 13.2 µM | [7] 20.9 µM | [9] 20.9 µM

N#Cc1c(-c2ccc(F)c(Br)c2)no[n+]1[O-]
inactive: [3]
active: [1] 3.98 µM | [11] 2.52 µM | [12] 20.1 µM

Cn1ncc(Cl)c1-c1cc(C(=O)N[C@H](CN)Cc2ccc(F)c(F)c2)sc1Cl
inactive: [1] | [2] | [3]
active: [4] 20.9 µM | [5] 18.6 µM | [6] 16.6 µM | [8] 13.2 µM | [9] 26.3 µM | [10] 16.6 µM

CC(=O)Nc1sc2c(c1-c1nc3ccccc3s1)CCN(C(C)C)C2
inactive: [1] | [3]
active: [11] 28.3 µM

O=C(Nc1ncc(Cc2ccc(C(F)(F)F)cc2)s1)c1ccc(-c2ccc([N+](=O)[O-])cc2)o1
inactive: [1] | [3]
active: [11] 22.5 µM

N#Cc1c(-c2cccc([N+](=O)[O-])c2)no[n+]1[O-]
active: [1] 7.94 µM | [11] 5.04 µM | [12] 12.7 µM
inactive: [3]

Cc1ccc(NS(=O)(=O)c2ccc3c(c2)C(Cl)(Cl)C(=O)N3)cc1C
inactive: [1] | [3]
active: [11] 3.18 µM | [12] 7.12 µM

NC(=O)C1CCN(c2nc(-c3ccc(N4CCCCC4)nc3)cs2)CC1
inactive: [1] | [3]
active: [11] 12.7 µM

O=C(N[C@H]1CCC[C@H](CO)C1)C1CCN(c2nc3cc(Cl)c(-c4ccc(Cl)cc4)cc3o2)CC1
inactive: [1] | [2] | [3] | [8]
active: [4] 20.9 µM | [6] 23.5 µM

Cn1ncc(Cl)c1-c1cc(C(=O)NC(CN)Cc2ccc(F)c(F)c2)oc1Cl (stereo not given)
active: [5] 18.6 µM | [6] 11.8 µM | [7] 18.6 µM | [8] 13.2 µM | [9] 20.9 µM | [10] 18.6 µM
inactive: [1] | [2] | [3]

C[C@H]1O[C@@H](O[C@H]2[C@@H](O)C[C@H](O[C@H]3[C@@H](O)C[C@H](O[C@H]4CC[C@@]5(C)[C@H](CC[C@@H]6[C@@H]5C[C@@H](O)[C@]5(C)[C@@H](C7=CC(=O)OC7)CC[C@]65O)C4)O[C@@H]3C)O[C@@H]2C)C[C@H](O)[C@@H]1O
inactive: [1] | [2] | [3]
active: [5] 0.118 µM | [6] 0.105 µM | [7] 0.105 µM | [8] 0.132 µM | [9] 0.132 µM | [10] 0.118 µM
